T1: UNK ZnF1-6 (called full-length) (human, UniProt Q9C0B0 30-357)
T1 sequence: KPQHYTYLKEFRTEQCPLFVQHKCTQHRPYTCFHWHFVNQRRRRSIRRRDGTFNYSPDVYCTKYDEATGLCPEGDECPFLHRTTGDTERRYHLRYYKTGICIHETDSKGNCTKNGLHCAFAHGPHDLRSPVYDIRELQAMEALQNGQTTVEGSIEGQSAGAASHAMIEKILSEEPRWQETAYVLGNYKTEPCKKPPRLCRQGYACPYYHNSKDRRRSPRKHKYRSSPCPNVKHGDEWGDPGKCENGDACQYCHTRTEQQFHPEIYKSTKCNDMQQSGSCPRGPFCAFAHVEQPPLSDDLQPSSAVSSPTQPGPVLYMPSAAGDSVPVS

B1: chr16:70160055:70160156:+|3pUTR|ENSG00000090857|msi1|total|mutant (ssRNA)
RNA: GGGAGUUCUACAGUCCGACGAUCUUGUGCUCACCACGAAGGAUGGUCUCUGCCUUCUCUUGUCGGUGUAUGCCAUCUGAACCCCGGAACACAAAGUAUAUUGGCCUCAAACGGAGACCCAGGGUUGCCAGUUUUCCGUGGGCCCAACAGAGGAUUGAGCAUCA
B2: chr12:68660398:68660499:+|3pUTR|ENSG00000127314|msi1|FALSE|unique (ssRNA)
RNA: GGGAGUUCUACAGUCCGACGAUCUUGAGGUGGCCAAAUGUAAACUAAAAGCCUUAAUUAAAGUGGUGCAAUUUUGUAUAACUUAGCAUCAGUAGUUCAAUAAAUUUGGAUUGCCAUGCAAGGGCUUGCAUUAUAAUUACUUGCCAACAGAGGAUUGAGCAUCA
B3: chr4:186588032:186588133:-|3pUTR|ENSG00000083857|msi1|FALSE|unique (ssRNA)
RNA: GGGAGUUCUACAGUCCGACGAUCUUUUUUUACUAUAACCAGGGUUUCAUUCUGUCUUUUUCCACUGAAGUGUGACAUUUUGUUAGUACAUUUCAGUGUAGUCAUUCAUUUCUAGCUGUACAUAGGAUGAAGGAGAGAUCAGAUCAACAGAGGAUUGAGCAUCA
B4: chr1:225496770:225496921:-|3pUTR|ENSG00000154380|msi1|FALSE|unique (ssRNA)
RNA: GGGAGUUCUACAGUCCGACGAUCUUUUUUAAUUGCAGACAGUAAUGCAUGUCACACUAAUAUGUAGUGGCCUUUUCAAGGCCUAGUCCCAGGGAAAACAUUUUGUAGAGUAUAGGGGAGUGGGAGGAAGGGGAGGAAUAAUUUCAACAGAGGAUUGAGCAUCA
B5: chr13:45969211:45969312:-|CDS|ENSG00000123200|unk|FALSE|unique (ssRNA)
RNA: GGGAGUUCUACAGUCCGACGAUCGUCCCUGACCGUACAGAGGUGACAGAAGCAGAGCAUACUGCCACCGCCACGACUCCUGGUAGUACCCCUUCUCCUCUAUCUUCUCUUCUUCCUCCUCCACCGCCUGUGGCUACUGCCACUCAACAGAGGAUUGAGCAUCA
B6: ENSG00000107863:be:win_5851|CDS_3pUTR|ENSG00000107863|bound_else_gene|NA|bound_elsewhere_windowed (ssRNA)
RNA: GGGAGUUCUACAGUCCGACGAUCAAAGCAGAGUUUCAUCCCUGUCUUUAAACUGGGGGUAUGUCCACUCUAGCAAGUAAAAAAACUACUGUUACACGUUCCAGUAACUCUGUCAAUAUUUUCUUGUAUCAGAAUUGUUAUUAUCAACAGAGGAUUGAGCAUCA

In all, about 5,800 sequences were measured (“enrichment r”: median about 0.68, highest 2% from about 11 on). Many of the other results were omitted from the sample, so the highest values are more common in it than they were.

In this test the target is T1, UNK ZnF1-6 (called full-length). Kind of test: nsRBNS (natural sequence RNA bind-n-seq); RBNS binding buffer (assumed for nsRBNS): 25 mM Tris pH 7.5, 150 mM KCl, 3 mM MgCl2, 0.01% Triton X-100, 500 ug/ml BSA, 20 U/ml SUPERase-In, 4 C; UNK is unkempt and MSI1 is Musashi-1; names of the RNAs are library labels; protein concentration not given here; high values mean tight binding.
Consider B1, for which the binding signal stood at 0.469 enrichment R.

In turn, B2 showed a binding signal of 0.685 enrichment R.

B3 yielded a binding signal of 1.31 enrichment R.

B4 returned a binding signal of 7.59 enrichment R.

In the case of B5, the binding signal stood at 1.84 enrichment R.

Molecule B6 showed a binding signal of 0.426 enrichment R.

The record behind these values is PMC12136788.
